From PubChem BioAssay (NCI)
About 83,000 compounds went through this panel and 20% of them were active in at least one assay; those are over-represented in the sample as a whole.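 Compound tested at a single concentration for 48 hours in 96-well plates; a percent growth value below 10 was scored as active.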 Active and inactive are the calls of the source.

Key:
Assay in all cases: NCI-60 one-dose screen, 48 h (100 = growth as untreated, 0 = no growth, -100 = all killed)
Conditions in all cases: 10 µM unless noted
[1] = system: NCI-H23 lung
[2] = system: NCI-H226 lung
[3] = system: NCI-H322M lung
[4] = system: HOP-62 NSCLC
[5] = system: NCI-H460 lung
[6] = system: HOP-92 NSCLC
[7] = system: NCI-H522 lung
[8] = system: A549/ATCC NSCLC
[9] = system: 786-0 renal
[10] = system: COLO 205 colon
[11] = system: DU-145 prostate
[12] = system: K-562 leukemia
[13] = system: MALME-3M melanoma
[14] = system: MDA-MB-231 breast
[15] = system: RXF 393 renal
[16] = system: SF-268 CNS
[17] = system: SF-295 CNS
[18] = system: SF-539 CNS
[19] = system: UACC-257 melanoma
[20] = system: M14 melanoma

Measured: growth

COc1ccc2c(c1)/C(=C1\S/C(=N/c3nnc(C)s3)NC1=O)C(=O)N2Cc1ccc(Cl)cc1
active: [5] 8.75%
inactive: [1] 34.5% | [2] 56.5% | [3] 49.9% | [4] 66.8% | [6] 26% | [7] 45.8% | [8] 36.2% | [9] 49.2% | [10] 79.9% | [11] 52.4% | [12] 38.3% | [13] 72.5% | [14] 89.5% | [15] 75.8% | [16] 46% | [17] 14.9% | [18] 48.7% | [19] 83.6% | [20] 45.6%

CC1CCN(CCCCCOc2ccc3oc4cc(Cl)ccc4c(=O)c3c2)CC1
active: [12] 5.17% | [13] 9.78% | [19] -38.8% | [20] -50.1%
inactive: [1] 87.7% | [2] 113% | [3] 73.8% | [4] 82.2% | [5] 36.3% | [6] 93.6% | [7] 69.9% | [8] 68.6% | [9] 65.1% | [10] 36.6% | [11] 83.7% | [14] 44.3% | [15] 52.8% | [16] 68.1% | [17] 78.2% | [18] 40.6%

COCCc1n(Cc2ccc3ccccc3c2)c2ccccc2[n+]1Cc1ccc2ccccc2c1
active: [1] -24.3% | [2] -7.12% | [3] 5.25% | [4] -19.1% | [5] -65.3% | [6] -53.1% | [7] -54.4% | [8] 4.72% | [9] -94.3% | [10] -71% | [11] 2.65% | [12] -67.8% | [13] -69.5% | [14] -74.7% | [15] -44.3% | [16] -58.4% | [17] -32.7% | [18] -8.99% | [19] -29.3% | [20] -72.2%

COc1ccc(NC(=O)Nc2ccc(Nc3nc(C)cc(Nc4ccc(C)cc4)n3)cc2)cc1
active: [1] -57.2% | [2] -71.4% | [3] -74.7% | [4] -94.1% | [5] -74.2% | [6] -54.1% | [7] -74.8% | [8] -83% | [9] -93.8% | [10] -78.7% | [11] -95.8% | [12] -60.9% | [13] -78.7% | [14] -75.8% | [15] -80.7% | [16] -67.9% | [17] -66% | [18] -89.5% | [19] -87.8% | [20] -82.9%

COc1ccc(/C=C(/C(=O)N2CCN(Cc3ccccc3)CC2)c2cc(OC)c(OC)c(OC)c2)cc1O
inactive: [1] 81% | [2] 81.7% | [3] 91.2% | [4] 74.2% | [5] 58.4% | [6] 44.3% | [7] 44.8% | [8] 68% | [9] 87.6% | [10] 110% | [11] 82.3% | [12] 23.1% | [13] 65.8% | [14] 76.9% | [15] 62.3% | [16] 72.6% | [17] 82.8% | [18] 55.7% | [19] 54.7% | [20] 38%

N#Cc1c(-c2ccc(F)cc2)c(C#N)c2c(C#N)c(N)nn2c1N
inactive: [1] 96.9% | [2] 82.2% | [3] 97.5% | [4] 81% | [5] 98.7% | [6] 76.9% | [7] 85.7% | [8] 92% | [9] 94.2% | [10] 98.4% | [11] 89.8% | [12] 106% | [13] 110% | [14] 102% | [15] 84.4% | [16] 93.3% | [17] 101% | [18] 90.8% | [19] 110% | [20] 105%

CCOC(=O)C1CCN(S(=O)(=O)/N=C2/NC(=O)NC2=C(Cl)Cl)CC1
active: [5] 7.43% | [6] -73.9% | [7] -69.4% | [9] 3.63% | [10] -69.6% | [12] -15.7% | [13] -60% | [14] 9.62% | [18] -4.27% | [20] -22.4%
inactive: [1] 16.7% | [2] 118% | [3] 31.1% | [4] 20.2% | [8] 21% | [11] 25.7% | [15] 83.8% | [16] 11.2% | [17] 17.4% | [19] 19.9%

COc1ccc2nc(-c3ccc(OC)c(OC)c3)cc(-c3nnc(SCC(=O)Nc4ccc(C(C)=O)cc4)o3)c2c1
inactive: [1] 104% | [2] 96.9% | [3] 103% | [4] 107% | [5] 105% | [6] 116% | [7] 88.3% | [8] 94% | [9] 101% | [10] 116% | [11] 108% | [12] 99.2% | [13] 109% | [14] 99.5% | [15] 102% | [16] 104% | [17] 100% | [18] 96% | [19] 101% | [20] 105%

O=CN1N=C(c2ccc(F)cc2)CC1c1cccc(Nc2ccnc3cc(C(F)(F)F)ccc23)c1 (stereo not given)
inactive: [1] 42.5% | [2] 60.3% | [3] 85.1% | [4] 60.8% | [5] 46.7% | [6] 67.4% | [7] 45.6% | [8] 61% | [9] 76.1% | [10] 32.3% | [11] 70.9% | [12] 22.7% | [13] 67.9% | [14] 72.5% | [15] 71.2% | [16] 51.9% | [17] 44.2% | [18] 77.5% | [19] 48.6% | [20] 70%

C=C1C(=O)O[C@H]2[C@H]1CC/C(C=Nc1c(N)cc(F)cc1Br)=C\CC[C@@]1(C)O[C@@H]21
inactive: [1] 93.1% | [2] 82.9% | [3] 97.7% | [4] 89.2% | [5] 96.3% | [6] 97.3% | [7] 53.8% | [8] 78.8% | [9] 43.8% | [10] 38.8% | [11] 55.2% | [12] 20.3% | [13] 99.5% | [14] 65.1% | [15] 66.3% | [16] 83.1% | [17] 99.7% | [18] 86.9% | [19] 81.9% | [20] 66.2%

O=CN1N=C(c2ccc3c(c2)OCO3)CC1c1cccc(Nc2ccnc3cc(C(F)(F)F)ccc23)c1 (stereo not given)
inactive: [1] 68.9% | [2] 69.2% | [3] 107% | [4] 81.2% | [5] 86.4% | [6] 73% | [7] 68.3% | [8] 83.9% | [9] 90.7% | [10] 67.5% | [11] 86.4% | [12] 37% | [13] 101% | [14] 78.2% | [15] 86.4% | [16] 65.4% | [17] 83.1% | [18] 90.5% | [19] 86.8% | [20] 78.6%

COc1ccc(Sc2[nH]c(C(C)=O)c3ccccc23)cc1
inactive: [1] 82.6% | [2] 69.8% | [3] 76.7% | [4] 83.7% | [5] 20.4% | [6] 65.8% | [8] 23% | [9] 92.2% | [11] 89.4% | [12] 11.9% | [13] 74% | [14] 83.3% | [15] 69.1% | [16] 73.2% | [17] 93.4% | [18] 72.2% | [19] 84.1% | [20] 62.3%
active: [7] -7.2% | [10] -31.2%

Nn1c(SCC(=O)Nc2ccc(Cl)cc2)nnc1-c1cc(F)c(Cl)cc1Cl
inactive: [1] 93% | [2] 93.5% | [3] 80.2% | [4] 55.8% | [5] 90% | [6] 76.6% | [7] 66.1% | [8] 87.2% | [9] 93.4% | [10] 96.6% | [11] 108% | [12] 77.4% | [13] 92.6% | [14] 81.8% | [15] 117% | [16] 97.4% | [17] 87.9% | [18] 92.9% | [19] 98.2% | [20] 96.9%

COC1=CC=CC2(OC)C3(O)CCCc4cccc(c43)N3C(=O)COC132 (stereo not given)
inactive: [1] 96.1% | [2] 103% | [3] 101% | [4] 102% | [5] 105% | [6] 89.9% | [7] 78.8% | [8] 90.8% | [9] 102% | [10] 107% | [11] 106% | [12] 92.5% | [13] 92.9% | [14] 98.5% | [15] 104% | [16] 98.4% | [17] 106% | [18] 98% | [19] 101% | [20] 99.1%

O=C(Nc1nc(-c2ccccc2Cl)cs1)c1cc(-c2ccc(Br)cc2)nc2ccccc12
active: [7] 4.64%
inactive: [1] 14.3% | [2] 37.5% | [3] 70.4% | [4] 52.6% | [5] 45.9% | [6] 21.4% | [8] 37.5% | [9] 75.3% | [10] 67.2% | [11] 69.3% | [12] 23.5% | [13] 75.1% | [14] 27.3% | [15] 59% | [16] 66.4% | [17] 34.4% | [18] 76.1% | [19] 29.5% | [20] 62.5%

CCOC(=O)NC(Cc1ccccc1)c1ccccc1 (stereo not given)
inactive: [1] 98.4% | [2] 98.8% | [3] 114% | [4] 99.6% | [5] 111% | [6] 87.4% | [7] 87.1% | [8] 99.1% | [9] 96.6% | [10] 105% | [11] 110% | [12] 91% | [13] 110% | [14] 97.8% | [15] 112% | [16] 111% | [17] 106% | [18] 98.6% | [19] 108% | [20] 95.8%
